Experimental findings from ChEMBL document CHEMBL1201862, “PubChem BioAssay data set” (2004) are described below.

In all, about 310,000 compounds went through this assay and about 17,000 (5.5%) were called active. Not shown: some 11% with an inconclusive outcome. This is one part of a sample in which actives are shown more often than they occur. The rule behind the calls is not given here.

The target of the experiment is T1, Nuclear receptor ROR-gamma (Mus musculus) (UniProt P51450).
T1 sequence (whole entry): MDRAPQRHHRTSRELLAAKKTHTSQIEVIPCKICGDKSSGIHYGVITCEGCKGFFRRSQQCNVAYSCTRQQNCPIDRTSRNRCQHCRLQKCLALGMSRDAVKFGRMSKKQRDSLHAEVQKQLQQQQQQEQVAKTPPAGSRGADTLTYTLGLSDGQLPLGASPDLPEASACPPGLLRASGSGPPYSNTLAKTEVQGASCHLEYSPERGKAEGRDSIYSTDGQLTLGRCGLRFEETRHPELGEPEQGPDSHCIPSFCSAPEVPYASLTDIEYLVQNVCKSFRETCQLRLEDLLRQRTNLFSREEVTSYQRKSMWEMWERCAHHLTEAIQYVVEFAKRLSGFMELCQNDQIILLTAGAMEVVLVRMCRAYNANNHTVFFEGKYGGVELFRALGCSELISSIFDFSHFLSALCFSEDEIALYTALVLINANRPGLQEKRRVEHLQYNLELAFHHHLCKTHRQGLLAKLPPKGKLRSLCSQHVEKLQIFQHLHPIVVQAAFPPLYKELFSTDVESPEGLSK
Description: qHTS for inhibitors of ROR gamma transcriptional activity. The experiment is classed as functional.
As to `COC[C@@H]([C@H](O)[C@H](O)C(=O)NCC[C@H](C)c1nc(/C=C/C[C@@H]2O[C@]3(C[C@@H](O)[C@@H]2C)O[C@H]([C@H](C[C@H](O)[C@H](C)[C@H](O)[C@H](C)/C=C(C)/C(C)=C/C=C/C(C)=C\C#N)OC)[C@H](OP(=O)(O)O)C3(C)C)co1)N(C)C`, the Potency is 0.0014 µM (active).

Turning to `Cl[Te]1(Cl)OCCO1`, the Potency is 15.8 µM (active).
